Where “and” joins values, the source holds several entries; their conditions need not be identical. Equal values may be shown once. Calls of active or inactive are those of the source.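 How the source made its calls, unless noted: active means compounds whose cell count with miR-34 switched on is under 0.7 times the count with it off; inactive means the rest.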
Test: sensitizers of A549 cells to miR-34 induction, primary screen, imaging, A549 dox-inducible miR-34, nuclei and caspase counts (AID 1347080)
Conditions: A549 miR-34 inducible, Hoechst nuclei count, 48 h; stronger effect = lower value; cell number ratio, induced over uninduced

Row | Compound | fold change
1 | CNC(=O)c1cc(COc2nnc(Nc3ccc(Cl)cc3)c3ccoc23)ccn1 | 0.883 (inactive)
2 | Nc1ccn([C@@H]2O[C@H](CO)[C@@H](O)C2(F)F)c(=O)n1 | 0.809 (inactive)
3 | COc1cc2ncnc(Nc3cccc(Cl)c3)c2cc1OC | 1.29 (inactive) and 1.02 (inactive) and 0.9 (inactive)
4 | CC(=O)Oc1cc2c(s1)CCN(C(C(=O)C1CC1)c1ccccc1F)C2 (stereo not drawn) | 0.891 (inactive) and 0.933 (inactive)
5 | Nc1cccc(-c2cc3c(Oc4cccc(O)c4)ncnc3[nH]2)c1 | 1.45 (inactive)
6 | O=C(Nc1nc2cccc(-c3ccc(CN4CCS(=O)(=O)CC4)cc3)n2n1)C1CC1 | 0.924 (inactive)
7 | CC(C)(O)CC(=O)NCCn1ccc2ncnc(Nc3ccc(Oc4cccc(C(F)(F)F)c4)c(Cl)c3)c21 | 0.965 (inactive)
8 | CNC(=O)c1cc(Oc2ccc(NC(=O)Nc3ccc(Cl)c(C(F)(F)F)c3)c(F)c2)ccn1 | 0.87 (inactive)
9 | CS(=O)(=O)N1CCc2c(-c3cnc(N)nc3)nc(N3CCOCC3)nc21 | 0.998 (inactive)

Same assay, conditions: A549 miR-34 inducible, Hoechst nuclei count, 48 h; measured here: relative caspase fold change +Dox/-Dox

Row | Compound | fold change
10 | CNC(=O)c1cc(COc2nnc(Nc3ccc(Cl)cc3)c3ccoc23)ccn1 | 0.896
11 | Nc1ccn([C@@H]2O[C@H](CO)[C@@H](O)C2(F)F)c(=O)n1 | 2.54
12 | COc1cc2ncnc(Nc3cccc(Cl)c3)c2cc1OC | 0.693 and 0.941 and 0.779
13 | CC(=O)Oc1cc2c(s1)CCN(C(C(=O)C1CC1)c1ccccc1F)C2 (stereo not drawn) | 0.621 and 0.805
14 | Nc1cccc(-c2cc3c(Oc4cccc(O)c4)ncnc3[nH]2)c1 | 0.507
15 | O=C(Nc1nc2cccc(-c3ccc(CN4CCS(=O)(=O)CC4)cc3)n2n1)C1CC1 | 0.426
16 | CC(C)(O)CC(=O)NCCn1ccc2ncnc(Nc3ccc(Oc4cccc(C(F)(F)F)c4)c(Cl)c3)c21 | 0.647
17 | CNC(=O)c1cc(Oc2ccc(NC(=O)Nc3ccc(Cl)c(C(F)(F)F)c3)c(F)c2)ccn1 | 0.959
18 | CS(=O)(=O)N1CCc2c(-c3cnc(N)nc3)nc(N3CCOCC3)nc21 | 0.485

Same assay, conditions: A549 miR-34 inducible, Hoechst nuclei count, 48 h; measured here: total cells with miR-34 induction; stronger effect = lower value

Row | Compound | cell count
19 | CNC(=O)c1cc(COc2nnc(Nc3ccc(Cl)cc3)c3ccoc23)ccn1 | 5140
20 | Nc1ccn([C@@H]2O[C@H](CO)[C@@H](O)C2(F)F)c(=O)n1 | 2200
21 | COc1cc2ncnc(Nc3cccc(Cl)c3)c2cc1OC | 2650 and 1830 and 6990
22 | CC(=O)Oc1cc2c(s1)CCN(C(C(=O)C1CC1)c1ccccc1F)C2 (stereo not drawn) | 7600 and 7230
23 | Nc1cccc(-c2cc3c(Oc4cccc(O)c4)ncnc3[nH]2)c1 | 1790
24 | O=C(Nc1nc2cccc(-c3ccc(CN4CCS(=O)(=O)CC4)cc3)n2n1)C1CC1 | 6290
25 | CC(C)(O)CC(=O)NCCn1ccc2ncnc(Nc3ccc(Oc4cccc(C(F)(F)F)c4)c(Cl)c3)c21 | 8120
26 | CNC(=O)c1cc(Oc2ccc(NC(=O)Nc3ccc(Cl)c(C(F)(F)F)c3)c(F)c2)ccn1 | 2520
27 | CS(=O)(=O)N1CCc2c(-c3cnc(N)nc3)nc(N3CCOCC3)nc21 | 3180

Same assay, conditions: A549 miR-34 inducible, Hoechst nuclei count, 48 h; measured here: total cells without miR-34 induction

Row | Compound | cell count
28 | CNC(=O)c1cc(COc2nnc(Nc3ccc(Cl)cc3)c3ccoc23)ccn1 | 5820
29 | Nc1ccn([C@@H]2O[C@H](CO)[C@@H](O)C2(F)F)c(=O)n1 | 2720
30 | COc1cc2ncnc(Nc3cccc(Cl)c3)c2cc1OC | 2060 and 1800 and 7760
31 | CC(=O)Oc1cc2c(s1)CCN(C(C(=O)C1CC1)c1ccccc1F)C2 (stereo not drawn) | 8520 and 7750
32 | Nc1cccc(-c2cc3c(Oc4cccc(O)c4)ncnc3[nH]2)c1 | 1240
33 | O=C(Nc1nc2cccc(-c3ccc(CN4CCS(=O)(=O)CC4)cc3)n2n1)C1CC1 | 6810
34 | CC(C)(O)CC(=O)NCCn1ccc2ncnc(Nc3ccc(Oc4cccc(C(F)(F)F)c4)c(Cl)c3)c21 | 8420
35 | CNC(=O)c1cc(Oc2ccc(NC(=O)Nc3ccc(Cl)c(C(F)(F)F)c3)c(F)c2)ccn1 | 2900
36 | CS(=O)(=O)N1CCc2c(-c3cnc(N)nc3)nc(N3CCOCC3)nc21 | 3180

Test: modifiers of HSF1 nuclear foci, imaging, Selleck Cancer Library (AID 1347162; in the data active means plate-normalised HSF1 focus index below about 0.46)
Conditions: human cells, at 10 µM; SSMD: measured here: HSF1 foci SSMD mean; cell count: measured here: cell number; plate-normalised HSF1 focus index: stronger effect = lower value

Row | Compound | SSMD | plate-normalised HSF1 focus index | cell count
37 | COc1ccc(-c2cc3nccn3c(Nc3ncccc3C(N)=O)n2)cc1OC | -0.302 | 0.994 (inactive) | 6940
38 | CNC(=O)c1cc(COc2nnc(Nc3ccc(Cl)cc3)c3ccoc23)ccn1 | -14.1 | 0.266 (active) | 4310
39 | CC(C)=CCC/C(C)=C/CC/C(C)=C/CSc1ccccc1C(=O)O | 2.56 | 1.15 (inactive) | 6790
40 | O=C1[C@H](Cc2ccc(O)cc2)N2C(=O)CCN(C(=O)NCc3ccccc3)[C@H]2CN1Cc1cccc2ccccc12 | 1.66 | 1.09 (inactive) | 6950
41 | OCCn1cc(-c2ccc3c(c2)CC/C3=N\O)c(-c2ccncc2)n1 | 1.73 | 1.09 (inactive) | 6750
42 | CS(=O)(=O)N1CCc2c(-c3cnc(N)nc3)nc(N3CCOCC3)nc21 | -3.29 | 0.883 (inactive) | 7210

Test: survival rescue of mitochondrial mutant cells in low glucose, primary screen, MELAS cybrids, Rieske KO mouse fibroblasts, CellTiter-Glo (AID 1508586;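 active means mean z-score across replicates of 1.96 or higher in either the MELAS or the Rieske mutant cell line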;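 further: z relative to plate mean and SD of compound and empty wells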)
Conditions: MELAS cybrid survival, CellTiter-Glo 48 h, stronger effect = higher value

Row | Compound | z-score
43 | CNC(=O)c1cc(COc2nnc(Nc3ccc(Cl)cc3)c3ccoc23)ccn1 | -0.151 (inactive)
44 | Nc1ccn([C@@H]2O[C@H](CO)[C@@H](O)C2(F)F)c(=O)n1 | 0.323 and -0.775
45 | COc1cc2ncnc(Nc3cccc(Cl)c3)c2cc1OC | -0.433 (inactive)
46 | CC(=O)Oc1cc2c(s1)CCN(C(C(=O)C1CC1)c1ccccc1F)C2 (stereo not drawn) | -1.04 (inactive) and -0.446 (inactive)
47 | Nc1cccc(-c2cc3c(Oc4cccc(O)c4)ncnc3[nH]2)c1 | 0.0499 (inactive)
48 | O=C(Nc1nc2cccc(-c3ccc(CN4CCS(=O)(=O)CC4)cc3)n2n1)C1CC1 | -0.57 (inactive)
49 | CC(C)(O)CC(=O)NCCn1ccc2ncnc(Nc3ccc(Oc4cccc(C(F)(F)F)c4)c(Cl)c3)c21 | -0.328 (inactive)
50 | CNC(=O)c1cc(Oc2ccc(NC(=O)Nc3ccc(Cl)c(C(F)(F)F)c3)c(F)c2)ccn1 | -0.38 (inactive)
51 | CS(=O)(=O)N1CCc2c(-c3cnc(N)nc3)nc(N3CCOCC3)nc21 | 3.23 (active)

Source: PubChem BioAssay
